Bioassay records (PubChem)
TDP1 block – qHTS Assay for Inhibitors of Tyrosyl-DNA Phosphodiesterase (TDP1) | Tyrosyl-DNA phosphodiesterase 1 (Homo sapiens), Q9NUW8 | recombinant TDP1, AlphaScreen DNA substrate cleavage | Potency, µM (doses to about 130 µM), inactives show top-dose activity change, negative = inhibition, most hits filed as inhibitors | actives 0.28% (n = 350,000) | AID 485290, 2010; further: potency means the concentration at half of the fitted maximal effect; on the % scale 0 is the no-effect control and ±100 the full control effect; nearly all actives have a fitted effect of over 40% in size
Target sequence (Q9NUW8 whole entry, looked up): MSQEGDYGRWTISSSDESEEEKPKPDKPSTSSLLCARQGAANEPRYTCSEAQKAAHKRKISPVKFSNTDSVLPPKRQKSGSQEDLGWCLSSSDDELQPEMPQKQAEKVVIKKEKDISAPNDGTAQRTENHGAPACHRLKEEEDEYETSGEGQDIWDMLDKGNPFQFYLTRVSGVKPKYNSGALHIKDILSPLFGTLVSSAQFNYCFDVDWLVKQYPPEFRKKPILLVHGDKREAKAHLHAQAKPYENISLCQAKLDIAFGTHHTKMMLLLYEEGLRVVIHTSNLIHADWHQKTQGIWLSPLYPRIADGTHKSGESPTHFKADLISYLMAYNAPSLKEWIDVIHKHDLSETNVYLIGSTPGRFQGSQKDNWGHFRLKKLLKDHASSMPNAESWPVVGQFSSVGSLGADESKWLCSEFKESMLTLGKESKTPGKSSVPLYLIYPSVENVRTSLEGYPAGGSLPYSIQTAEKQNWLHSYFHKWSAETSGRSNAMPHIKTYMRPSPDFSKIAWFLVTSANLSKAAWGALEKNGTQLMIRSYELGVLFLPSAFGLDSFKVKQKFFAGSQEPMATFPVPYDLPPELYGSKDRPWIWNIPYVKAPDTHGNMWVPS
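Enzyme-compound mixtures sat 15 min at room temperature, followed by a 5 min reaction with 15 nM final substrate and 10 min with AlphaScreen beads. Recombinant human Tdp1 was used at 1 nM final.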
DT40 TDP1 CPT – qHTS for Inhibitors of human tyrosyl-DNA phosphodiesterase 1 (TDP1): qHTS in cells in presence of CPT; chicken DT40 Tdp1-/-;hTDP1 cells + 20 nM CPT, ATP luminescence, 48 h; Potency, µM (titrated, usually from 46.2 µM), for the others: at the highest dose activity change, negative = growth inhibition, usual class: inhibitors; actives 12% (n = 420,000); AID 686979, 2013; further: potency means the concentration at half of the fitted maximal effect; on the % scale 0 is the no-effect control and ±100 the full control effect; nearly all actives have a fitted effect of over 55% in size
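Chicken DT40 Tdp1-/- cells complemented with human TDP1, 400 cells/well, exposed to compounds plus 20 nM camptothecin for at least 48 h at 37 C; viability read as ATP content by CellTiter-Glo luminescence.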
DT40 TDP1 no CPT – qHTS for Inhibitors of human tyrosyl-DNA phosphodiesterase 1 (TDP1): qHTS in cells in absence of CPT; DT40 Tdp1-/- hTDP1 cells, no CPT, ATP luminescence, 48 h; Potency, µM (doses to about 46.2 µM), without a hit: at the top dose activity change, negative = growth inhibition, usual class: inhibitors; actives 15% (n = 420,000); AID 686978, 2013; further: potency means the concentration at half of the fitted maximal effect; on the % scale 0 is the no-effect control and ±100 the full control effect; nearly all actives have a fitted effect of over 55% in size
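Compound effects on proliferation are scored in DT40 Tdp1-/-;hTDP1 cells in the absence of CPT. ATP levels (CellTiter-Glo luminescence) are recorded after a ≥48 hr, 37 °C incubation.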
HepG2 tox – qHTS for Inhibitors of TGF-b: Cytotox Counterscreen. HepG2 CAGA-GFP viability, ATP luminescence, 18 h. actives 0.76% (n = 410,000). Potency, µM (top dose mostly 46.1 µM), for the others: top-dose activity change, negative = cytotoxicity, hits mostly cytotoxic; further: potency means the concentration at half of the fitted maximal effect
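CellTiter-Glo luminescence gave cytotoxicity after 18 hours at 37 degrees C. The cells were HepG2 CAGA-GFP in 1% FBS DMEM, stimulated with 500 pg/mL TGF-beta after compound addition. %Activity was normalised to no-cell wells (complete cell-killing) and DMSO (no toxicity), and curves were fitted and classified.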
IL-1B inflam inh – qHTS for Inhibitors of Inflammasome Signaling: IL-1-beta AlphaLISA Primary Screen; THP-1 LPS/ATP IL-1B secretion, AlphaLISA, 16 h; stronger effect = lower value; activity change, % at 57.5 µM; actives 4.7% (n = 360,000); in the data active means activity change below about -50%; inconclusive means mostly about -30% to -49%; further: on the % scale 0 is the no-effect control and ±100 the full control effect
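THP-1 cells pretreated 1 hr with compounds (up to 57.5 uM final), then stimulated with LPS (250 ng/mL final) plus ATP (1.25 mM final); secreted IL-1B measured by AlphaLISA after 16 hr, decreased signal indicating inhibition.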
TGFb SMAD3 inh – qHTS for Inhibitors of TGF-b | Potency, µM (series often up to 46.1 µM), inactives show at the highest dose activity, negative = inhibition, most hits filed as inhibitors | HepG2 CAGA-GFP TGF-b/SMAD3 reporter, GFP fluorescence, 18 h; TGF-beta stimulated, 500 pg/mL final | AID 588855, 2011 | actives 1.2% (n = 410,000); further: potency means the concentration at half of the fitted maximal effect; on the % scale 0 is the no-effect control and ±100 the full control effect; nearly all actives have a fitted effect of over 65% in size
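Per well, imaged GFP fluorescence of HEPG2 CAGA-GFP cells gives the signal; cells get compound, then TGF-beta (500 pg/mL final), 18 h at 37 degrees C; %Activity versus -TGF-beta and +DMSO controls.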
Active calls of the source: *; ? = inconclusive; / = not tested or not shown; ! = a repeat was not active; [ ] = another dose, or the depositor's remark. Compounds with a hit are over-represented: about 19% of the library has one in this group of screens. Unless noted, the call rests on the fitted dose curve; in most records, active means well fitted curve in the direction sought with a large enough effect; inconclusive means small, poorly fitted or top-dose-only effect, or another doubt; inactive means no such curve, though single readings can be large; an effect the other way counts as inactive or inconclusive.

SMILES | TDP1 block | DT40 TDP1 CPT | DT40 TDP1 no CPT | HepG2 tox | IL-1B inflam inh | TGFb SMAD3 inh
CN(C)c1ccc(-c2cncnc2NCc2ccccc2)cc1 | 21%[56.1 µM] | -30% | -26% | / | / | /
O=C(CSCc1ccc(F)cc1)N1CCc2c([nH]c3ccccc23)C1c1ccccc1 (stereo not drawn) | 3% | 21µM* | 15µM* | -26% | / | ?
Cc1ccc(/C=c2\sc3nc(-c4cccnc4)nn3c2=O)cc1 | 2% | ? | 29µM* | -12% | 0 | -8%
COc1ccc(NS(=O)(=O)c2ccc3c(c2)NC(=O)CCS3)cc1Cl | 5% | 21µM* | 18µM* | -25% | -1 | ?
CC(C)c1ccc2occ(CC(=O)Nc3ccccc3Cl)c2c1 | -7% | -15% | ? | -8% | / | 1%
Cc1[nH]c(=O)[nH]c(=S)c1C(=O)Nc1ccc(Cl)c(Cl)c1 | / | 8% | -3% | -9% | 15 | 0%
CC(=O)Nc1ccc(N=Cc2ccc(OCc3ccccc3)cc2)cc1 | 5% | -5% | -21% | -23% | 0 | -17%
O=C(Nc1cc([N+](=O)[O-])c2[nH]c(=O)c3ccccc3c2c1)C(F)(F)F | / | 0.29µM* | 1.8µM* | 4% | -5 | -18%
CCCOc1cccc(C(=O)Nc2cccc3cccnc23)c1 | -12% | 23µM* | ? | -17% | / | 3%
O=C(c1ccc([N+](=O)[O-])c(CS(=O)(=O)c2ccc(Cl)cc2)c1)N1CCCCC1 | 5% | -3% | ? | 0% | 4 | -9%
O=C(NC(=S)N1CCc2ccccc21)c1ccc(Br)o1 | 0% | 2.9µM* | 5.2µM* | -1% | 0 | -17%
COc1cccc2cc(C(=O)N(Cc3cccs3)Cc3cccs3)c(=O)oc12 | 1% | -7% | ? | -30% | / | 3%
CCOC(=O)c1cccc(NC(=O)CC2C(=O)N(c3ccc(C)cc3)C(=O)N2Cc2cccc(OC)c2)c1 (stereo not drawn) | 8% | 18µM* | ? | -34% | / | ?
COc1ccc(CNc2oc(-c3ccc(COc4ccccc4C)o3)nc2C#N)cc1 | 7% | ? | ? | 14µM* | / | -11%
CCC(C)/C(C)=N/NC(=O)c1ccc(CSc2nc3ccccc3s2)cc1 (stereo not drawn) | 6% | 15µM* | 23µM* | -27% | 75 | 5%
O=C(CSc1nc(=O)n(CCN2CCOCC2)c2c1CCC2)Nc1cccc(Cl)c1 | -3% | -10% | -18% | -38% | / | -23%
COc1ccccc1-c1csc(C(C)(O)c2ccccc2)n1 (stereo not drawn) | / | 15µM* | ? | -45% | 5 | -15%
COc1ccccc1OCCCn1c(C2CC(=O)N(c3ccccc3Cl)C2)nc2ccccc21 (stereo not drawn) | 10% | 13µM* | 6.5µM* | -12% | / | ?
CCN(CC)S(=O)(=O)c1ccc2c(c1)N(CC(=O)N1CCN(c3ccc(F)cc3)CC1)C(=O)CO2 | / | ? | ? | 0% | / | -5%
CCOC(=O)c1cccc(NC(=O)c2cc(S(=O)(=O)N3CCCC3)cn2C)c1 | ? | -7% | ? | -17% | / | -30%
COC(=O)/C(C(C)=O)=C(/C=C/C=C/N(C)C)N(C)C | -15% | -9% | -2% | 1% | 20 | 2%
O=C(Cc1ccc(F)cc1)Nc1cccc(S(=O)(=O)N2CCCC2)c1 | 6% | -3% | -22% | 7% | -8 | -9%
